# Source: PubChem BioAssay (NCATS)
# Results filed as inconclusive are left out. Unmarked numbers belong to inactive results. The source made the active and inactive calls. Calls come from the whole dose curve; as a rule, active = well fitted cell-killing curve with a large enough effect; inconclusive = small, poorly fitted or top-dose-only effect, or effect the other way; inactive = flat fitted curve, though single readings scatter.
# System: JEG-3
# Assay: Primary qHTS to identify gynecologic anti-cancer compounds using libraries of approved drugs and bioactive compounds (AID 1345084); note: nearly all actives have a fitted effect of over 55% in size
# Conditions: Gynecologic cancer cell panel viability, ATPlite luminescence, 48 h; series mostly up to 57.5 µM; activity change, negative = cytotoxicity: at the top concentration
# Procedure, shortened: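 Cell viability after 48 h drug treatment, ATPlite luminescence readout; five doses.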
# % is set by controls: 0 for no effect and ±100 for the full control effect; potency is the fitted concentration of half-maximal effect.
Structure (SMILES),"activity change, negative = cytotoxicity",Potency
CC(C)[C@H]1OC(=O)[C@H](Cc2ccccc2)N(C)C(=O)[C@@H](C(C)C)OC(=O)[C@H](Cc2ccccc2)N(C)C(=O)[C@@H](C(C)C)OC(=O)[C@H](Cc2ccccc2)N(C)C1=O,4.73% [at 25.3 µM],
CC[C@H](O)[C@@H](C)[C@H]1O[C@@H]1C[C@H](C)/C=C/C=C(\C)[C@H]1OC(=O)C[C@H](O)CC[C@@](C)(O)[C@@H](OC(C)=O)/C=C/[C@@H]1C,26.2%,
C=C1C2(C)CC3C(C)(O)C4=CC(=O)OC(C)(C)C4=CCC3(C)C13C(=O)OC(C)C3(O)C2=O (stereo not given),0.127% [at 25.3 µM],
CN(C)[C@@H]1C(=O)C(C(N)=O)=C(O)[C@@]2(O)C(=O)C3=C(O)c4c(O)ccc(Cl)c4[C@@](C)(O)C3C[C@@H]12 (stereo not given in full),20.8%,
CC(=O)O[C@H]1C[C@]2(O)[C@@H]3CC[C@@H]4C[C@@H](O)CC[C@]4(C)[C@H]3CC[C@]2(C)[C@H]1c1ccc(=O)oc1,,316 nM (active)
CN1CCC2=C(C1)c1ccccc1Cc1ccccc12,11.6%,
CCOc1ccc(Oc2ccc(OCc3cc(F)ccc3F)cc2)c(N)c1,1.68%,
CCN1C[C@]2(COC)CC[C@H](O)[C@@]34C5C[C@@H]6[C@@H](OC)C[C@@](OC(C)=O)(C5[C@@H]6OC(C)=O)[C@H]([C@H](OC)C23)[C@@H]14 (stereo not given in full),10.5% [at 25.3 µM],
CC(C)[C@H](NC(=O)c1nn(Cc2ccc(F)cc2)c2ccccc12)C(N)=O,5.17%,
CCCN(CCC)[C@@H]1CCc2ccc3[nH]c(C#N)cc3c2C1,7.84%,
Cc1ccc2c(c1)[C@H]1CN(C)CC[C@H]1N2C(=O)CSc1nnnn1-c1ccc(Cl)cc1,-3.47%,
C[C@]12CC[C@H](O)C[C@@H]1CC[C@@H]1[C@@H]2CC[C@]2(C)C(=O)CC[C@@H]12,4.1%,
CC(=O)OC[C@]12[C@H](OC(C)=O)C(=O)[C@@H]3[C@@H](O)[C@@]14O[C@@]3(C)COC(=O)c1cccnc1[C@@H](C)[C@H](C)C(=O)O[C@@H]([C@H](OC(C)=O)[C@@H]2OC(C)=O)[C@]4(C)O,2.7% [at 25.3 µM],
C#C[C@]1(O)CC[C@H]2[C@@H]3CC[C@H]4Cc5nc6nc7ccccc7n6cc5C[C@]4(C)[C@H]3CC[C@@]21C,-28.2%,
CN1C(=O)N(c2ccc(C#N)c(C(F)(F)F)c2)C(=O)[C@@]1(CO)c1ccccc1,-3.61%,
CCCCCn1cc(C(=O)Oc2cccc3cccnc23)c2ccccc21,14.9%,
C[C@]12CC[C@H](O)C[C@@H]1CC[C@@H]1[C@@H]2CC[C@]2(C)[C@@H](C3=CC(=O)OC3)CC[C@]12O,-19.3% [at 38.5 µM],
C[C@]12CC[C@H](O)C[C@@]1(O)CC[C@@H]1[C@@H]2CC[C@]2(C)[C@@H](c3ccc(=O)oc3)CC[C@]12O,-24.2%,
COC(=O)C12C(=O)C(C)(O)C(=O)C1(C)C(C)=CC1C34CCC(OC3=O)C(C)(C)C4CCC12C (stereo not given),6.58% [at 25.3 µM],
CC1=CC2OC3CC(O)[C@](C)([C@@]2(C)C(O)C1=O)[C@]31CO1 (stereo not given in full),0.466%,
